# Measurements from PubChem BioAssay AID651820 (National Center for Advancing Translational Sciences (NCATS), 2012).
# Several values for one entry are separate records, joined by “and”; a condition that tells them apart may be missing. Equal entries are not always repeated. Hit rate of the full screen: of about 340,000 compounds, about 12,000 (3.5%) were called active. A call without a number means that no potency is given here. About 18% were inconclusive and are not listed. The call rests on the fitted dose curve; in most records, active means well fitted inhibition curve with a large enough effect; inconclusive means small, poorly fitted or top-dose-only effect, or another doubt; inactive means no such curve, though single readings can be large or run the other way. The full list was thinned out, with actives kept by preference.
# Assay: qHTS Assay for Inhibitors of Hepatitis C Virus (HCV)
# Conditions: Huh7.5.1 HCVcc-Cre infection, luciferase reporter, 44 h; series mostly up to 41.8 µM
# In short: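 HCVcc-Cre virus at an moi near 0.5 was added right after compound to cells cultured 4 h from seeding (1,000 cells/well). Luciferase activity was determined 44 h later, 15 min after substrate addition at RT.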
# Potency means the concentration at half of the fitted maximal effect.
row,SMILES,Potency
1,Nc1ncnc2c1ncn2[C@@H]1O[C@H](CNS(=O)(=O)c2ccc(-c3ccno3)s2)[C@@H](O)[C@H]1O,inactive
2,O=C(OCC(=O)N1CCCC1)c1ccc(Cl)nc1,inactive
3,CCOC(=O)c1c(C)nc2c(c1C)c(=O)oc1ccccc12,inactive
4,Cc1nn(C)cc1/C=N/NC(=O)c1sc2ccccc2c1Cl,inactive
5,COc1ccccc1-c1nnc(-c2ccc(F)cc2)o1,inactive
6,Cc1cc(C)n(CC(O)COc2ccc(C(C)(C)C)cc2)n1 (configuration not stated),inactive
7,O=C(c1ccc2c(c1)C(=O)N(c1ccc(Cl)cc1)C2=O)N1CCN(c2ccccn2)CC1,inactive
8,Cc1ccc(NC(=O)C2CC2)cc1S(=O)(=O)N1CCOCC1,inactive
9,Cc1nc(-c2ccc(F)cc2)c(CC(=O)Nc2cc(S(=O)(=O)N3CCCCC3)ccc2C)s1,inactive
10,CCc1nnc(NC(=O)C2CCN(C(=O)c3ccccc3C)CC2)s1,inactive
11,CC(=O)NCCC(=O)Nc1cc(S(=O)(=O)N2CCCCC2)ccc1Oc1cccc(C)c1,inactive
12,O=C(Nc1ccc(CSc2ccccc2)cc1)c1ccc(CN2CCOCC2)cc1,3.16 µM (active)
13,O=C(NCc1cccs1)C1CCN(S(=O)(=O)c2ccc(Cl)cc2)CC1,inactive
14,CO[C@@H]1[C@@H](OC(N)=O)[C@@H](O)C(Oc2ccc3c(O)c(NC(=O)c4ccc(O)c(CC=C(C)C)c4)c(=O)oc3c2C)OC1(C)C (some centres not stated),inactive
15,Cc1ccc(-c2csc(NC(=O)c3cnccn3)n2)cc1C,inactive
16,O=C(COC(=O)c1c2c(nc3ccccc13)/C(=C\c1cccs1)CCC2)Nc1ccccc1Cl,4.47 µM (active) and 2.51 µM (active)
17,CC(=O)c1c(C)[nH]c(C(=O)OCC(=O)Nc2sc3c(c2C#N)CCCC3)c1C,12.6 µM (active)
18,Cc1ccccc1OCC(=O)Nc1ccc2c(c1)ncn2C,inactive
19,Cc1cc(NC(=O)COC(=O)/C=C/c2ccc(C)o2)no1,inactive
20,CSc1nnc(NC(=O)c2nc(S(=O)(=O)Cc3ccc(C)cc3)ncc2Cl)s1,12.6 µM (active)
21,Cc1cccc(NC(=O)c2sc3nc4c(c(-c5ccco5)c3c2N)CCC4)c1,inactive
22,CCN(CC(=O)NCc1ccc(F)cc1)S(=O)(=O)c1ccc(Cl)s1,inactive
23,COc1ccc(C)cc1NC(=O)CSc1nc(SC)ns1,11.2 µM (active)

row,SMILES,Potency
1,Cc1ccc(-c2nc(CSCC(=O)NC3CCN(Cc4ccccc4)CC3)c(C)o2)cc1,12.6 µM (active)
2,C[C@H](CO)N1C[C@H](C)[C@@H](CN(C)C(=O)NC2CCCCC2)Oc2ccc(NC(=O)c3ccncc3)cc2C1=O,inactive
3,O=C(CSc1nccn1-c1cccc(F)c1)NC1CCCC1,inactive
4,CC/C(=C\c1ccc(Cl)cc1)c1ccncc1,inactive
5,Cn1c(-c2ccc(F)cc2)cc2onc(-c3ccccc3Cl)c2c1=O,inactive
6,Cc1ccccc1OCC(=O)Nc1ccc(S(=O)(=O)N2CCOCC2)cc1,inactive
7,CC1CCCCC1NC(=O)COc1ccc(C#N)cc1 (configuration not stated),inactive
8,O=C(COC(=O)CNS(=O)(=O)c1ccc(F)c(F)c1F)NC1CCCC1,inactive
9,CC(C)[C@@H](C(=O)OCC(=O)c1ccc2c(c1)NC(=O)CO2)N1C(=O)c2ccccc2C1=O,inactive
10,Cc1ccc(S(=O)(=O)N2CCCCC2)cc1C(=O)N1CCN(CCO)CC1,inactive
11,Cc1cc(C(=O)N/N=C/c2cc([N+](=O)[O-])cc(C)c2O)n[nH]1,inactive
12,Cc1ccc(OCc2cc(C(=O)N(C)CCc3ccccc3)no2)cc1C,inactive
13,CN(Cc1cnccn1)C(=O)c1cc(COc2cccc(C(F)(F)F)c2)on1,inactive
14,CCN(CC)S(=O)(=O)c1ccc(Cl)c(C(=O)NCCN2CCOCC2)c1,inactive
15,CC(C)(C)C(=O)COC(=O)c1cc(S(=O)(=O)N2CCCCC2)ccc1N1CCOCC1,inactive
16,O=C(NC1CCCCC1)c1cc([N+](=O)[O-])ccc1N1CCOCC1,inactive
17,C[C@@H]1C[C@@H]2O[C@H]2/C=C\C=C\C(=O)Cc2c(Cl)c(O)cc(O)c2C(=O)O1,3.16 µM (active)
18,Cc1ccc(C(=O)NCC(=O)NC2CC2)cc1,inactive
19,CC(=O)Oc1ccc(-c2nc3c(C)cccc3c(=O)o2)cc1,inactive
20,Cc1c(C(=O)Nc2ccccn2)oc2ccc(Br)cc12,inactive
21,NS(=O)(=O)c1cccnc1Nc1cccc(Cl)c1,inactive
22,O=C(COC(=O)c1cccs1)Nc1ccccc1Cl,inactive
23,O=c1[nH]c2c(c(=O)n1-c1ccccc1)CCO2,inactive

row,SMILES,Potency
1,O=C(NN=Cc1ccccc1O)NN=Cc1ccccc1O,5.01 µM (active)
2,CCc1ccc(CNC(=O)C2CCN(c3nnc(C)c4c(C)n(-c5ccc(C)cc5)nc34)CC2)cc1,8.91 µM (active)
3,O=C(CCc1nc2sc3c(c2c(=O)[nH]1)CCCC3)NCC(=O)Nc1ccccc1Br,inactive
4,COc1ccc2[nH]c3ccc(OC)cc3c2c1,25.1 µM (active)
5,Cc1ccccc1OCC(O)CN1CCN(c2ccccn2)CC1 (configuration not stated),inactive
6,CCOC(=O)C1=C(C)Nc2sc(C(=O)c3ccc(Br)cc3)c(N)c2C1c1ccc(C(=O)OC)cc1 (configuration not stated),8.91 µM (active)
7,O=c1nc(NO)ccn1C1CCCO1 (configuration not stated),inactive
8,CCCCn1c(N)c(N(CC(C)C)C(=O)c2ccc(-n3c(C)ccc3C)cc2)c(=O)[nH]c1=O,inactive
9,O=C(C1Cc2ccccc2CN1C(=O)c1ccco1)N1CCN(c2ccccc2)CC1 (configuration not stated),inactive
10,O=C(OCC(=O)N1CCCCC1)c1ccc(OC(F)(F)F)cc1,inactive
11,CN(CC(=O)Nc1ccc(N2CCOCC2)cc1)CC(=O)Nc1ccccc1[N+](=O)[O-],inactive
12,CSc1ncc(Cl)c(C(=O)Nc2cc(C)ccc2C)n1,inactive
13,O=C(O)Cc1sc(-c2ccccc2)nc1-c1cccs1,inactive
14,CCCOc1ccccc1C1CC(=O)Nc2cc3c(cc21)OCO3 (configuration not stated),2.24 µM (active) and 3.55 µM (active)
15,COC(=O)C1=C(C)Nc2ncnn2C1c1cccnc1 (configuration not stated),inactive
16,CCN(CC)CCNC(=O)c1ccc(NS(=O)(=O)c2ccc3c(c2)OCCO3)cc1,inactive
17,COC(=O)c1ccc(NCc2cc(O)ccc2O)cc1,5.01 µM (active)
18,Cc1cccc(OCC(O)CN2CCN(CCN3C(=O)c4cccc5cccc(c45)C3=O)CC2)c1C (configuration not stated),8.91 µM (active)
19,O=c1oc2ccccc2c(=O)c2ccccc12,inactive
20,CCOc1cc(C(=O)Nc2ccc(S(=O)(=O)Nc3cnc4ccccc4n3)cc2)cc(OCC)c1OCC,inactive
21,COc1ccc(C(=O)Nc2cc(S(=O)(=O)N3CCCC3)ccc2Cl)cc1,inactive
